Screening results (PubChem BioAssay)
In the library only some 22% were active in any assay of this set; here they are far more common.
E-sel TNF inh: blocks E-selectin expression induced by TNF alpha; inhibition, % at 2 µM; 120,000 compounds, 0.71% hits; HUVEC TNFa-induced E-selectin immunofluorescence, high content;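 active = inhibition above the batch mean plus 3 SD, and confirmed as a hit on visual image review, cut at about 43% in these data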;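 note: 0% = TNF-stimulated DMSO wells and 100% = unstimulated control wells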
CYP2C19 inhib: human CYP2C19 inhibition. P33261. CYP2C19 Supersomes, luciferin-H EGE luminescence, 30 min. inhibition, % at 5 µM. 96,000 compounds, 21% hits;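 active = CYP2C19 inhibition above a set limit at 5 µM in the primary screen, cut at about 50% in these data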;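 note: plate controls were negative control wells for no effect and 2.5 mM tranylcypromine positive control for full effect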
CYP2C19 activ: increases human CYP2C19 enzyme activity; P33261; AID 1025; 96,000 tested, under 10 active; activation factor at 5 µM; recombinant CYP2C19, luciferin-H EGE luminescence; active compounds read high; 0 = fully inhibited enzyme, 1 = untreated enzyme;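 active = activation factor of at least 2 at 5 µM in the primary screen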;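 note: 0 = wells with 2.5 mM tranylcypromine and 1 = vehicle-only wells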
CYP2C9 inhib: human CYP2C9 inhibition | P11712 | inhibition, % at 5 µM | 96,000 compounds, 20% hits | CYP2C9 Supersomes, luciferin-H conversion, luminescence;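 active = blocking of liver enzyme CYP2C9 beyond about 50% at 5 µM, limit read from the data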
Target sequence (P11712 whole entry, looked up): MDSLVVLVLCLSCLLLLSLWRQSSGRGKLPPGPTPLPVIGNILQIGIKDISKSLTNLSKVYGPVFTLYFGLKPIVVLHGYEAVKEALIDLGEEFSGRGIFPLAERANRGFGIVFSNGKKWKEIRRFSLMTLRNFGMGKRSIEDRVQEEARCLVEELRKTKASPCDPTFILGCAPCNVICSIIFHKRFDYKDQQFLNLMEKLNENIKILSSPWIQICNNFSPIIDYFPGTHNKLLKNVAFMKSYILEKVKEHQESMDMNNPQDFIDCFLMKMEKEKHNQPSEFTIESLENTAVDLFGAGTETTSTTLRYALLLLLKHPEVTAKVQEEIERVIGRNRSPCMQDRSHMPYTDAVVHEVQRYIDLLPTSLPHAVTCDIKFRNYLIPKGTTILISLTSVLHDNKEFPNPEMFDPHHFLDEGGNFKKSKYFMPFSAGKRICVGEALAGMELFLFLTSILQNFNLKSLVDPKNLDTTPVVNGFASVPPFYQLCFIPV
cytoskel mod: cytoskeleton assembly modification | 91,000 compounds, 0.18% hits | inhibition, % at 2 µM | HUVEC TNFa F-actin phalloidin imaging, high content | AID 836;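 active = inhibition above the batch mean plus 3 SD and confirmed as a hit by visual image inspection, cut at about 30% in these data, passing the limit was not always enough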
CYP2C9 activ: activators of human CYP2C9 | P11712 | recombinant CYP2C9, luciferin-H conversion, luminescence; active compounds read high; factor 1 = untreated enzyme, 0 = blocked | activation factor at 5 µM | 96,000 compounds, 1.4% hits | AID 1024;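 active = activation factor of 2 or more for CYP2C9 at a 5 µM dose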;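 note: 0 = sulfaphenazole-blocked wells and 1 = vehicle-only wells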
* = called active by the depositor.

How did CN1/C(=C/C2CC(=O)N(c3ccc([N+](=O)[O-])cc3)C2=O)C(C)(C)c2ccccc21 (stereo not given) do in these assays?
CYP2C19 inhib: 80*; CYP2C19 activ: 0.2; CYP2C9 inhib: 19; cytoskel mod: 0; CYP2C9 activ: 0.8

Results for COc1cccc(NC(=O)N(CCCN2CCOCC2)C(C)c2cc3cccc(OC)c3o2)c1 (stereo not given) ?
E-sel TNF inh: -23; CYP2C19 inhib: 66*; CYP2C19 activ: 0.3; CYP2C9 inhib: 67*; cytoskel mod: 0; CYP2C9 activ: 0.3

What do the screens show for `COc1ccc(NC(C)=O)cc1NC(C)C(=O)Nc1ccccc1F` (stereo not given)?
E-sel TNF inh: 4; CYP2C19 inhib: 24; CYP2C19 activ: 0.8; CYP2C9 inhib: 8; cytoskel mod: 3; CYP2C9 activ: 0.9

Results for Cc1ccc(O)c(C(=O)c2cc(C#N)c(=O)n(C(C)c3ccccc3)c2)c1 (stereo not given) ?
E-sel TNF inh: -21

Results for O=C(CN1CCC(O)(c2ccccc2F)CC1)NCCc1c[nH]c2ccccc12 ?
E-sel TNF inh: -4; CYP2C19 inhib: 10; CYP2C19 activ: 0.9; CYP2C9 inhib: 80*; cytoskel mod: 6; CYP2C9 activ: 0.2

How did CCNc1ccc(C(=O)OCC)cc1NC(=O)c1cc(S(=O)(=O)N2CCOCC2)ccc1C do in these assays?
E-sel TNF inh: 13; CYP2C19 inhib: 88*; CYP2C19 activ: 0.1; CYP2C9 inhib: 54*; cytoskel mod: 9; CYP2C9 activ: 0.5

Results for Cc1ccc(-n2ncc3c(=O)n(CC#N)cnc32)cc1C ?
CYP2C19 inhib: 20; CYP2C19 activ: 0.8; CYP2C9 inhib: 18; cytoskel mod: -16; CYP2C9 activ: 0.8

What do the screens show for `CCn1c2ccccc2c2cc(NC(=O)CCCN3C(=O)CCC3=O)ccc21`?
E-sel TNF inh: -23; CYP2C19 inhib: 49; CYP2C19 activ: 0.5; CYP2C9 inhib: -89; cytoskel mod: 15; CYP2C9 activ: 1.9

How did O=C(NC1CCCC1)C1CCN(S(=O)(=O)c2cccc3cccnc23)CC1 do in these assays?
CYP2C19 inhib: 22; CYP2C19 activ: 0.8; CYP2C9 inhib: -213; cytoskel mod: 11; CYP2C9 activ: 3.1*

Results for CCN1C(=O)C(O)(CC(=O)C(C)(C)C)c2cc(Br)ccc21 (stereo not given) ?
E-sel TNF inh: -38

Results for CCOC(=O)C1CCN(C(=O)c2cccnc2)CC1 ?
E-sel TNF inh: 22; CYP2C19 inhib: 29; CYP2C19 activ: 0.7; CYP2C9 inhib: -2; cytoskel mod: 0; CYP2C9 activ: 1

What do the screens show for `Clc1ccc(OCc2nnc(-c3ccccc3Br)o2)cc1`?
E-sel TNF inh: 21; CYP2C19 inhib: 96*; CYP2C19 activ: 0; CYP2C9 inhib: 14; cytoskel mod: 16; CYP2C9 activ: 0.9

Results for NC(=O)CSc1ncnc2c1oc1ccccc12 ?
E-sel TNF inh: -4; CYP2C19 inhib: -1; CYP2C19 activ: 1; CYP2C9 inhib: 5; cytoskel mod: 3; CYP2C9 activ: 1

What do the screens show for `COC(=O)c1ccc(C(=O)OC)c(NC(=O)CN2CCN(c3ccccc3)CC2)c1`?
E-sel TNF inh: -73; CYP2C19 inhib: 30; CYP2C19 activ: 0.7; CYP2C9 inhib: 49; CYP2C9 activ: 0.5

How did COc1ccc(CNc2nc(-c3cccnc3)nn2C(=O)c2ccco2)cc1 do in these assays?
E-sel TNF inh: -12; CYP2C19 inhib: 41; CYP2C19 activ: 0.6; CYP2C9 inhib: 53*; cytoskel mod: -8; CYP2C9 activ: 0.5

How did O=C(C(Cc1ccccc1)n1cccc1)N1CCCCCC1 (stereo not given) do in these assays?
CYP2C19 inhib: 69*; CYP2C19 activ: 0.3; CYP2C9 inhib: 37; cytoskel mod: 18; CYP2C9 activ: 0.6

Results for O=C(O)CCc1n[nH]c(=S)[nH]c1=O ?
CYP2C19 inhib: -2; CYP2C19 activ: 1; CYP2C9 inhib: -12; cytoskel mod: -3; CYP2C9 activ: 1.1

Results for CCC1(c2cccc(Cl)c2)NC(=O)N(Cc2cc(C(=O)OC)c(C)o2)C1=O (stereo not given) ?
CYP2C19 inhib: 62*; CYP2C19 activ: 0.4; CYP2C9 inhib: 0; cytoskel mod: 44; CYP2C9 activ: 1

How did O=C(CN1CCC(C(=O)c2ccc3c(c2)OCCO3)CC1)NC1CCCC1 do in these assays?
E-sel TNF inh: -8; CYP2C19 inhib: 84*; CYP2C19 activ: 0.2; CYP2C9 inhib: 16; cytoskel mod: 35; CYP2C9 activ: 0.8

What do the screens show for `Cc1ccc(-n2c(O)c(C=Nc3ccc4c(c3)OCO4)c3ccccc3c2=O)cc1C`?
CYP2C19 inhib: 11; CYP2C19 activ: 0.9; CYP2C9 inhib: -6; cytoskel mod: 4; CYP2C9 activ: 1.1

What do the screens show for `COc1ccc(-c2c(C)nn(-c3ccccc3)c2N)cc1OC`?
E-sel TNF inh: 3; cytoskel mod: -1

What do the screens show for `COc1ccc(C(c2nnnn2C2CCCC2)N2CCc3ccccc3C2)cc1OC` (stereo not given)?
E-sel TNF inh: 4; CYP2C19 inhib: 47; CYP2C19 activ: 0.5; CYP2C9 inhib: 29; cytoskel mod: 1; CYP2C9 activ: 0.7

Results for CCOC(=O)CCc1c(C)c2ccc(O)cc2oc1=O ?
E-sel TNF inh: 23; CYP2C19 inhib: 26; CYP2C19 activ: 0.7; CYP2C9 inhib: -4; cytoskel mod: 5; CYP2C9 activ: 1

What do the screens show for `O=S(=O)(c1cccc2c(S(=O)(=O)N3CCCC3)cccc12)N1CCCC1`?
E-sel TNF inh: 6; CYP2C19 inhib: 1; CYP2C19 activ: 1; CYP2C9 inhib: 16; cytoskel mod: -12; CYP2C9 activ: 0.8

What do the screens show for `COCCn1c(SCc2c(F)cccc2Cl)nc2c1c(=O)[nH]c(=O)n2C`?
E-sel TNF inh: -30; CYP2C19 inhib: 46; CYP2C19 activ: 0.5; CYP2C9 inhib: 23; cytoskel mod: -5; CYP2C9 activ: 0.8

How did O=C(Cn1nc(Cl)nc1Cl)c1cc2ccccc2oc1=O do in these assays?
CYP2C19 inhib: 13; CYP2C19 activ: 0.9; CYP2C9 inhib: 62*; cytoskel mod: -5; CYP2C9 activ: 0.4

What do the screens show for `CCc1nc(SCC(=O)c2ccc(C)c(C)c2)n[nH]1`?
E-sel TNF inh: 9; CYP2C19 inhib: 97*; CYP2C19 activ: 0; CYP2C9 inhib: -133; cytoskel mod: 0; CYP2C9 activ: 2.3*

How did Cc1cc(Br)ccc1OCCn1ccnc1 do in these assays?
E-sel TNF inh: -12

What do the screens show for `CC(/C=C/c1ccccc1)NC(N)=O` (stereo not given)?
CYP2C19 inhib: 32; CYP2C19 activ: 0.7; CYP2C9 inhib: 61*; cytoskel mod: -9; CYP2C9 activ: 0.4

What do the screens show for `CC(Sc1nc2ccccc2c(=O)[nH]1)C(=O)O` (stereo not given)?
E-sel TNF inh: 11; CYP2C19 inhib: 2; CYP2C19 activ: 1; CYP2C9 inhib: -2; CYP2C9 activ: 1
